Among all 410,000 compounds or so, about 3,100 (0.76%) were called active. The sample as a whole holds a higher share of actives than the screen did. A number with no mark means an inactive call. The call rests on the fitted dose curve; in most records, active means well fitted cell-killing curve with a large enough effect; inactive means no such curve, though single readings can be large or run the other way.
Assay: qHTS for Inhibitors of TGF-b: Cytotox Counterscreen
Conditions: HepG2 CAGA-GFP viability, ATP luminescence, 18 h; series mostly up to 46.1 µM; activity change, negative = cytotoxicity: at the top concentration
Method in brief: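 CellTiter-Glo luminescence gave cytotoxicity after 18 hours at 37 degrees C. The cells were HepG2 CAGA-GFP in 1% FBS DMEM, stimulated with 500 pg/mL TGF-beta after compound addition. %Activity was normalised to no-cell wells (complete cell-killing) and DMSO (no toxicity), and curves were fitted and classified.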
Potency means the concentration at half of the fitted maximal effect.

| SMILES | activity change, negative = cytotoxicity [%] | Potency |
| --- | --- | --- |
| CCOc1ccc(C(=O)N2CCN(CCc3ccccn3)CC2)cc1 | 3.93 |  |
| COc1ccc(N2CCN(c3nc(-c4ccccc4F)nc4ccccc34)CC2)cc1 | -3.07 |  |
| Cc1ccc(CNC(=O)C2(C(F)(F)F)C/C(=C\CCO)CCCO2)o1 (configuration not stated) | -11.9 |  |
| Cc1ccc(C)c(N2CCN(c3ccc4cc(S(=O)(=O)N5CCC(C)CC5)ccc4n3)CC2)c1 | -1.77 |  |
| Cc1ccc(-c2nn(CCC(=O)Nc3ccc(Cl)c(Cl)c3)c(=O)c3ccccc23)cc1 | -0.688 |  |
| CC(C)(C)c1cc(C(=O)NN)n(Cc2ccc(Cl)cc2Cl)n1 |  | 12.6 µM (active) |
| CCOc1ccc(N(Cc2ccccc2)C(=O)c2nc(S(C)(=O)=O)ncc2Cl)cc1 |  | 3.55 µM (active) |
| O=C(Cn1c(=O)n(-c2ccc(F)cc2)c(=O)c2sccc21)Nc1cccc(C(F)(F)F)c1 | -27 |  |
| Cc1c(CN2CCC(CO)(CCOc3ccccc3)CC2)[nH]c2ccc(Cl)cc12 |  | 20 µM (active) |
| CCOc1ccc2nc(N(CCCN(C)C)C(=O)c3ccc(C(=O)c4ccccc4)cc3)sc2c1 |  | 15.8 µM (active) |
| COc1ccc(N(CC(=O)N/N=C/c2cccs2)S(=O)(=O)c2ccc(OC)c(OC)c2)cc1 | -14.7 |  |
| Cc1cccc(CC(=O)N2CC(=O)Nc3ccc(F)cc3C2c2ccccc2)c1 (configuration not stated) | 0.164 |  |
| O=C(NC1CCCCC1)C1CCC(CNS(=O)(=O)c2ccccc2)CC1 (configuration not stated) | 0.959 |  |
| CCCCCn1c(CCNC(=O)c2ccc(F)cc2)nc2ccccc21 | -40.8 |  |
| Nc1ccc(Nc2ccccc2)cc1 |  | 12.6 µM (active) |
| CCN(CC)S(=O)(=O)c1ccc(C)c(NC(=O)COc2ccc(Br)cc2Cl)c1 | -19.9 |  |
| CC(C)=CCCC1(C)C=Cc2c(ccc3c2[nH]c2cc(O)c(C)cc23)O1 (configuration not stated) |  | 15.8 µM (active) |
| O=C(COC(=O)c1ccccc1OCCOc1ccccc1)Nc1cccc(Br)c1 | -16.2 |  |
| COc1ccc(OC)c(CNC(=O)c2c3c(nc4ccccc24)C(=O)N(C2CCCCC2)C3)c1 | 1.46 |  |
| CCn1cc(CN2CCC(C(=O)Nc3cccc(-c4cccc(Cl)c4)c3)CC2)c(C)n1 |  | 12.6 µM (active) |
| O=C(CSc1oc(-c2ccco2)nc1S(=O)(=O)c1ccc(Cl)cc1)c1ccccc1 | -1.63 |  |
| O=C(CSc1nc(Nc2ccc(F)c(F)c2)c2ccccc2n1)c1ccc(Cl)cc1 | -28.6 |  |
| COc1ccc(CC(=O)NCc2nnc(SCC(=O)Nc3ncc(C)s3)n2C)cc1 | 2.57 |  |
| COc1cccc(CNC(=O)c2ccc3c(c2)N(Cc2ccc(C(F)(F)F)cc2)C(=O)c2ccccc2S3)c1OC | -21.3 |  |
| CC(=O)/C(=N\Nc1ccc(Cl)cc1Cl)Sc1cccc2cccnc12 |  | 3.98 µM (active) |

| SMILES | activity change, negative = cytotoxicity [%] | Potency |
| --- | --- | --- |
| CCc1nc2ccc(C(=O)Nc3ccc(OC)c(OC)c3)cn2c1N(C)C(=O)c1cccc(OC)c1 | -0.381 |  |
| O=S(=O)(c1ccc(Cl)cc1)c1nc(-c2ccccc2F)oc1NCCN1CCOCC1 | 16.4 |  |
| Cc1nc2nc(SCC(=O)NC3CCC(C)CC3)nn2c(C)c1Cc1ccccc1Cl (configuration not stated) | -5.98 |  |
| CC(NC(=O)CCc1cn(Cc2ccccc2Cl)c2ccccc12)c1ccccc1 (configuration not stated) | -40.5 |  |
| N#Cc1cc2[nH]c(=O)c(=O)[nH]c2cc1[N+](=O)[O-] | -56.5 |  |
| Cc1ccc(F)cc1S(=O)(=O)N1CCC(c2nc3ccccc3s2)CC1 | -8.96 |  |
| Cc1ccc(C(NC(=O)C2CCN(CCOc3ccc(Cl)cc3Cl)CC2)c2ccccn2)cc1 (configuration not stated) |  | 20 µM (active) |
| Cc1ccc(Cn2c(CCCNC(=O)C3CCCCC3)nc3ccccc32)cc1 | -24 |  |
| O=C(CCSc1ccccc1)N1CCN(c2ccccc2F)CC1 | -4.95 |  |
| COc1ccc(C)cc1NC(=O)CCS(=O)(=O)c1cccc2nonc12 | -9.1 |  |
| CN(C)S(=O)(=O)c1ccc(C(=O)N(Cc2cccnc2)c2nc3c(F)cc(F)cc3s2)cc1 | -12.8 |  |
| CCN(CC(=O)Nc1c(F)cccc1F)C(=O)c1ccc(S(=O)(=O)N2CCCCC2)cc1 | 2 |  |
| Oc1ccccc1C1=NN(c2ccccc2)C(c2ccccc2)C1 (configuration not stated) |  | 10 µM (active) |
| Cc1cc[n+](C2CCCCC2)cc1 | -32.8 |  |
| CCn1c(SCC(=O)Nc2nc(C)cs2)nnc1C(C)NC(=O)c1ccccc1 (configuration not stated) | -6.84 |  |
| O=C1C[C@H]2C=CCc3cccc(c32)CN1Cc1ccccc1 | -36.9 |  |
| CCC(=O)N1CCc2cc(Br)cc(S(=O)(=O)CCC(=O)NCCc3ccc(OC)c(OC)c3)c21 | 5.48 |  |
| O=C(CSc1nc2ccc(Nc3nc(N4CCOCC4)nc(N4CCOCC4)n3)cc2s1)NCc1ccco1 | -31.4 |  |
| COc1cc(NC(=O)CCn2nc(C)cc2C)cc(OC)c1OC | -1.73 |  |
| Cc1cc(F)ccc1NS(=O)(=O)c1ccc(-n2cccn2)cc1 | -13.1 |  |
| Cc1cccc(Cn2c(SCc3ccc(C(=O)N4CCC(C)CC4)cc3)nc3ccncc32)c1 |  | 12.6 µM (active) |
| CCOCCCNC(=S)Nc1ccc2nc(N3CCN(CC)CC3)cc(C)c2c1 | -13.3 |  |
| CC(C)(C)c1ccc(C(=O)NCC(c2ccco2)S(=O)(=O)c2ccc(F)cc2)cc1 (configuration not stated) | -29.8 |  |
| COc1cccc(CNC(=O)c2ccc3c(c2)sc2nc(-c4cccc(OC)c4)cn23)c1 | -20.8 |  |
| O=C(OCc1nc2ccccc2[nH]1)C1CCCCC1 | -12.4 |  |

| SMILES | activity change, negative = cytotoxicity [%] | Potency |
| --- | --- | --- |
| CCOc1ccccc1NC(=O)CCn1cnnn1 | 0.0324 |  |
| Cc1ccc2c(c1)N(C(=O)CCC(=O)NCc1ccccc1F)CC(C)O2 (configuration not stated) | -1.52 |  |
| COc1ccccc1NC(=O)C1=C(C)Nc2ncnn2C1c1sccc1C (configuration not stated) | -2.86 |  |
| CCC(=O)N1CCc2cc(CNC(=O)Nc3ccccc3Cl)ccc21 | -8.04 |  |
| O=C(Nc1ccc2oc(-c3ccc(O)c(Br)c3)nc2c1)c1cc2ccccc2o1 | -4.99 |  |
| O=C(O)CCS(=O)(=O)c1ccc(-c2ccccc2)cc1 | -29.8 |  |
| COc1ccccc1N1CCN(c2ccc(=O)n(CC(=O)NCc3ccc(OC(C)C)cc3)n2)CC1 | -22.2 |  |
| Cc1ccc(S(=O)(=O)N(C)C)cc1NC(=O)c1ccccc1Br | -0.551 |  |
| COc1ccc(-c2c(C#Cc3ccccc3)c3ccccc3n2C)cc1 | 0.571 |  |
| Cc1cc(C)c2sc(NC(=O)c3ccc(S(=O)(=O)N4CCCC4)cc3)nc2c1 | -2.41 |  |
| COC(=O)c1c(NC(=O)c2ccc(S(=O)(=O)N3CCOCC3)cc2)sc2c1CCN(C(C)C)C2 | -16.4 |  |
| NC1=CC(=O)C(=O)c2cccnc21 |  | 6.31 µM (active) |
| O=C(Nc1ccccc1Cl)N1CCC(CN2CCCCC2)CC1 | 1.13 |  |
| Fc1ccc(-c2csc(-c3ccc(C4SCCS4)cc3)n2)cc1F | -2.96 |  |
| Brc1cccc[n+]1Cc1cccc(C[n+]2ccccc2Br)c1 | -2.89 |  |
| C=COC(=O)N1CCN(/[N+]([O-])=N/Oc2ccc([N+](=O)[O-])cc2[N+](=O)[O-])CC1 | -67.7 |  |
| O=C(CSc1oc(-c2ccc(F)cc2)nc1S(=O)(=O)c1ccc(Br)cc1)NC1CCCCC1 | 2.9 |  |
| CCCCN1C(N)=NC[C@@H]1CC1CCCCC1 | 9.04 |  |
| CCCCCCCCCCOC(=O)Cn1c(COc2cccc(OC)c2)[n+](C)c2ccccc21 |  | 20 µM (active) |
| CCc1nc2ccc(C(=O)Nc3cccc(OC)c3)cn2c1N(CCC(C)C)CCN(C)C |  | 11.2 µM (active) |
| O=C1c2ccccc2C(=O)N1c1ccc(S(=O)(=O)N2CCOCC2)c2ccccc12 | -1.94 |  |
| O=C(/C=C/c1ccccc1)Nc1cc(-c2nc3cc(Cl)ccc3o2)ccc1Cl | -69.3 |  |
| COc1ccc(-c2onc(C)c2C)cc1S(=O)(=O)NCCc1ccccc1 | -6.23 |  |
| O=C(NC1CC(=O)N(c2ccc(F)cc2)C1)c1ccc(S(=O)(=O)N2CCCC2)cc1 (configuration not stated) | -8.93 |  |
| OC[C@@H]1O[C@H](n2cnc3c(SCc4ccccc4)ncnc32)[C@H](O)[C@H]1O | -22.8 |  |

| SMILES | activity change, negative = cytotoxicity [%] | Potency |
| --- | --- | --- |
| O=C(Nc1ccc(-c2nc3cc(NC(=O)c4ccccc4Cl)ccc3o2)cc1)c1ccccc1Cl | -42.5 |  |
| COC(=O)Nc1ncc(CN2C(=O)c3ccccc3C2=O)s1 | 11 |  |
| O=C(CC(NCc1cccnc1)C(=O)O)Nc1ccc(O)cc1 (configuration not stated) | -1.55 |  |
| COc1cccc(CNc2nc(NCc3ccccc3OC)nc3ccsc23)c1 |  | 11.2 µM (active) |
| CN1CCN(c2oc(-c3ccc(COc4ccc(Cl)cc4)o3)nc2C#N)CC1 | -30 |  |
| Cc1ccc(N(C)C(=O)C2CCN(S(=O)(=O)c3ccc4c(c3)CCCN4C(=O)C3CCC3)CC2)cc1 | -11.8 |  |
| Cc1ccc(S(=O)(=O)NCC2CCC(C(=O)N3CCOCC3)CC2)cc1 (configuration not stated) | -27.1 |  |
| O=C(NCCCN1CCN(c2cccc(Cl)c2)CC1)c1nnc(Cc2ccc(F)cc2Cl)o1 |  | 11.2 µM (active) |
| Cc1ccccc1C(=O)Nc1sc2c(c1C(=O)N1CCC(C)CC1)CCCC2 | -3.63 |  |
| COc1ccc(CNC(=O)c2cc3c(=O)[nH]c4ccc(C)cc4c3s2)c(OC)c1 | -25.2 |  |
| COC(=O)c1scc(-c2ccccc2)c1S(=O)(=O)Nc1ccccc1 | -17.3 |  |
| Cc1ccc(Nc2ccccc2N)cc1 | -11.6 |  |
| O=C(CCS(=O)(=O)c1ccccc1)N(Cc1cccnc1)c1nc2c(F)cccc2s1 |  | 7.94 µM (active) |
| Cc1cccc(-c2nc(SCc3ccc(Br)cc3)n3[nH]c(=O)cc3n2)c1 | 0.961 |  |
| CCOC(=O)C1CCC(CN(Cc2ccc(OC)cc2)S(=O)(=O)c2ccc(F)c(C(=O)Nc3cc(C)ccc3C)c2)CC1 (configuration not stated) | -1.68 |  |
| O=C(COc1ccc(-c2ccccc2)cc1)NN=C1CCCC1 | -16.8 |  |
| Cc1cc(C)cc(Nc2ncnc3onc(-c4ccc(F)cc4)c23)c1 | -30.7 |  |
| O=C(NC1=CC(=O)c2ccccc2C1=O)c1ccccc1 |  | 15.8 µM (active) |
| CCOc1ccc(C(=O)/C=C/c2cn(CC(O)CN3CCCCCC3)c3ccccc23)cc1 (configuration not stated) |  | 11.2 µM (active) |
| COCCn1c(SCC(=O)Nc2nc(C)cs2)nnc1C(C)C |  | 11.2 µM (active) |
| C/C=C/NNC(=O)Cc1ccc(OC)cc1 | -54.5 |  |
| CC(C)(C)OC(=O)C[C@@H]1C/C=C\C[C@@H](CC(=O)N[C@H](CO)Cc2ccccc2)C(=O)NC[C@@H](c2ccccc2)OC1=O | -6.66 |  |

— PubChem BioAssay AID588856 (National Center for Advancing Translational Sciences (NCATS), 2011)
